Source: PubChem BioAssay
Sampled rows, rich in hits. Any-hit rate of the full collection: about 2.7%.
LDHA block – blocks human lactate dehydrogenase A; P00338; purified LDHA, NADH/diaphorase-resazurin fluorescence; stronger effect = lower value; activity change, % (values are at about 110 or 230 µM); hit rate 0.15% among 480,000; AID 1347041; in the data active = activity change below about -30%; inconclusive = mostly about -25% to -30%
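Human LDH5 (2 nM) was incubated with 0.06 mM NADH and 0.2 mM pyruvate for 5 min at room temperature in Tris pH 7.4. Remaining NADH was coupled through diaphorase/resazurin, and resorufin fluorescence was read at 0 and 20 min.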
ALOX12 inh – inhibitors of human 12S-lipoxygenase ALOX12; purified 12hLO, xylenol orange hydroperoxide absorbance; Potency, µM (titrated, usually from 108 µM), usual class: inhibitors; hit rate 1.1% among 580,000; AID 1671190
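Purified human 12hLO at 150 nM in 25 mM Hepes, 0.01% Triton X-100, pH 7.0, preincubated 15 min at room temperature with compound. Reaction started with 40 uM arachidonic acid, 30 min at room temperature. Hydroperoxide measured by Fe-xylenol orange, 573/405 nm absorbance ratio.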
A549 viability – kills or reduces viability of A549 cells in Nrf2 counter-screen; A549 ARE-Fluc cells, CellTiter-Fluor viability, 18-24 h; Potency, µM (highest dose often 46 µM), actives largely listed as inhibitors; hit rate 0.16% among 390,000
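A549 ARE-Fluc cells in 5% FBS OPTI-MEM, 5000 cells/well, rested 2 h then exposed to compounds in concentration-response for 18-24 h at 37 °C. Viability by CellTiter-Fluor fluorescence (Ex 405/Em 525) after 30 min; luciferase luminescence (BugLite, 15 min, RT) read afterwards.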
Nrf2 ARE act – activators of Nrf2 (ARE) signaling. AREc32 ARE-luciferase reporter (MCF7-derived line), luminescence, 24 h. Potency, µM (top dose mostly 46.1 µM), actives largely listed as activators. hit rate 0.31% among 410,000. AID 624171; also: nearly all actives have a fitted effect of over 65% in size
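Quantitative high-throughput format: AREc32 reporter cells, 1000 per well, received compound by pin transfer and were incubated 24 hr at 37 deg C, 5% CO2, before Steady-Glo luminescence detection.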
ERG Ets-DNA blk – blocks human ERG Ets domain binding to DNA; hit rate 0.028% among 370,000; Potency, µM (highest dose often 76.9 µM), usual class: inhibitors; P11308; fluorescence polarization, His-ERG Ets domain / labelled DNA; AID 624246; active = well fitted inhibition curve with a large enough effect in the polarisation, with a control signal flat; inconclusive = small, poorly fitted or top-dose-only effect, or effect the other way, or a change in a side signal; inactive = no such curve, though single readings can be large or run the other way; the % refers to the polarisation;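 also: polarization taken with two DNA probes labelled with fluorescein and Texas red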
Target sequence (P11308 whole entry, looked up, the tested form may be a part): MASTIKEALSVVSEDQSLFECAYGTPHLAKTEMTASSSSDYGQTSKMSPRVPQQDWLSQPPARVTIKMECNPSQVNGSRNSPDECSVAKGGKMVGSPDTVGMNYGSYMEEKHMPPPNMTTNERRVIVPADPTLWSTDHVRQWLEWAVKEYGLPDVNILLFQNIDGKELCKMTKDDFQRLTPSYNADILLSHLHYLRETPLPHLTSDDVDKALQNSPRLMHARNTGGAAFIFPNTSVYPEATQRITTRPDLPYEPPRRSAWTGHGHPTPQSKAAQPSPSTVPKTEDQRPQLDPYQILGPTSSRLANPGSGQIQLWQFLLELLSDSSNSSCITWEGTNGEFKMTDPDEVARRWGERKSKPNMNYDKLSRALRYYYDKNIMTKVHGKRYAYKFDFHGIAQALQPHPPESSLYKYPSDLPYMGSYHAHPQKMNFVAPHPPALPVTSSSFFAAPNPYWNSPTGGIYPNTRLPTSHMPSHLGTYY
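His-tagged ERG Ets domain (1 uM in the protein solution; 300mM KCl, 50mM Tris-HCl, 1mM EDTA, 1mM DTT, pH 7.5) received compound, then a probe mix of 5 nM fluorescein-DNA and 100nM Texas-615-DNA. Fluorescence polarization was read for both dyes.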
Nrf2 block – Nrf2 pathway inhibition | Potency, µM (series often up to 46 µM), hits mostly inhibitors | AID 504444 | A549 ARE-Fluc reporter, luciferase luminescence, 18-24 h | hit rate 2.1% among 360,000; also: nearly all actives have a fitted effect of over 60% in size
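Reporter: ARE-Fluc in A549. Exposure: 18-24 h, 37 °C, 5% CO2, 5% FBS OPTI-MEM. Readouts: fluorescent cytotoxicity (CellTiter-Fluor), then luminescent Nrf2 signal after BugLite.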
Hits are given with their value; i = inactive; ? = inconclusive; nt = not tested or not shown. Unless noted, calls follow the shape of the dose curve; as a rule, active = well fitted curve in the direction sought with a large enough effect; inconclusive = small, poorly fitted or top-dose-only effect, or another doubt; inactive = no such curve, though single readings can be large; an effect the other way counts as inactive or inconclusive.

SMILES	LDHA block	ALOX12 inh	A549 viability	Nrf2 ARE act	ERG Ets-DNA blk	Nrf2 block
CCCN(C)c1nccnc1OC1CCN(C(=O)CC(C)C)C1 (stereo not given)	nt	i	nt	nt	nt	nt
O=C(CCCN1C(=O)/C(=C\c2ccco2)SC1=S)Nc1ccc(O)cc1C(=O)O	i	28µM	?	i	i	i
Cc1ccc(C(=O)N2N=C(c3cccc(NS(C)(=O)=O)c3)CC2c2cccs2)cc1 (stereo not given)	i	i	i	i	i	23.1µM
Nc1ccc(N2CCOCC2)c2nonc12	i	40µM	i	i	i	i
COC(=O)c1c(NC(=O)CSc2ccccn2)sc2c1CCCC2	i	i	nt	nt	nt	nt
CCC(=O)Oc1ccc2c(c1)O/C(=C\c1ccco1)C2=O	i	25µM	i	7.9µM	i	i
Cc1cc(Cl)ccc1Oc1nccc(N(C)C)c1C#N	i	i	i	i	nt	23µM
CCOC(=O)c1sc(N2C(=O)C(O)=C(C(=O)c3ccco3)C2c2cccc([N+](=O)[O-])c2)nc1C (stereo not given)	i	45µM	?	i	i	i
C/C(=N\Nc1nc2c(s1)CCCC2)c1ccc(Cl)cc1	i	40µM	i	i	i	?
O=C(/C=C/c1ccccc1)NC(=S)NNC(=O)c1ccccc1	i	6.3µM	nt	nt	nt	nt
CC(C)(C)c1ccc(C(=O)Nc2nnc(SCC(=O)NCC3CCCO3)s2)cc1 (stereo not given)	i	i	i	i	i	10µM
CCOC(=O)c1sc2nc(CC(=O)OC)nc(NCc3ccc(F)cc3)c2c1C	i	i	?	i	i	10µM
COc1cccc(-c2nc(=S)c3c(o2)CCCC3)c1	i	i	i	11.2µM	i	i
O=C(Nc1ccc(Br)cc1)C1C2CCC3C(CCC21)C3(Cl)Cl (stereo not given)	i	?	nt	nt	nt	nt
O=C(c1ccc(S(=O)(=O)N2CCCCCC2)cc1)N1CCCC(C(F)(F)F)C1 (stereo not given)	i	i	i	i	i	i
O=C1NCc2ccccc2CC12CCN(Cc1ccc(-c3ccccc3)cc1)C2 (stereo not given)	nt	39.8µM	nt	nt	nt	nt
Cc1cc(-c2nnn(CC(=O)NC(N)=O)n2)ccc1F	i	i	nt	nt	nt	nt
COc1ccc(S(=O)(=O)N2CCCCCC2)cc1NC(=O)Cc1cc(OC)c(OC)c(OC)c1	i	i	i	i	i	i
COc1ccc2cc(C(=O)N3CCN(c4ccccc4OC)CC3)[nH]c2c1	i	16µM	i	i	i	?
CC1=C[C@@H](CNC(=O)c2ccnc(Cl)c2)[C@H](C(C)C)C[C@H]1Cc1nc2ccc(C)cc2[nH]1	nt	i	nt	nt	nt	nt
Cc1nc2cccnc2n1CC1CCCN(S(=O)(=O)c2cccc(Br)c2)C1 (stereo not given)	nt	i	nt	nt	nt	nt
Cc1ccc(-c2noc(CCC(=O)NCC3CCCO3)n2)cc1 (stereo not given)	i	i	i	i	i	?
Cc1ccc(C(=O)O/N=C/c2c(N3CCOCC3)n(C)c3ccccc23)cc1	i	i	i	i	i	?
c1ccc(CN2CCN(Cc3c[nH]c4ccccc34)CC2)cc1	i	i	i	i	i	i
NNC(=O)c1oc2nc(-c3ccc(Cl)cc3)cc(-c3ccccc3)c2c1N	i	i	i	i	i	10.3µM
SMILES	LDHA block	ALOX12 inh	A549 viability	Nrf2 ARE act	ERG Ets-DNA blk	Nrf2 block
Cc1nc(/C=C/C(=O)N2CCCCCC2)cs1	i	i	nt	nt	nt	nt
CN1CCC2(CC1)CN(C(=O)Cc1cccs1)Cc1ccccc1O2	nt	i	nt	nt	nt	nt
CNC(=O)CN1CCN(c2nc(-c3ccccc3)c3ccccc3n2)CC1	i	i	nt	nt	nt	nt
Cn1c(=O)n(C)c2cc([N+](=O)[O-])c(N3CCN(C(=O)c4ccc(F)cc4)CC3)cc21	i	i	i	i	i	18.4µM
CCN(CC)C(=O)c1cccc(NC(=O)Cc2nc(-c3ccccc3)oc2C)c1	i	?	nt	nt	nt	nt
CCONC(=O)COc1cccc(C(C)C)c1	i	?	nt	nt	nt	nt
CCn1nc(C(=O)Nc2cccc(C)n2)c2ccccc2c1=O	i	i	nt	nt	nt	nt
Cc1ccnc(NC(=S)N2CCN(c3ccc(C(F)(F)F)cc3)CC2)c1	i	nt	nt	nt	nt	nt
O=C1COc2ccc(C(=O)CSc3ccccc3C(=O)O)cc2N1	i	i	i	i	i	i
N#C/C(=C\c1ccc(N2CCOCC2)o1)c1ccccc1	i	20µM	i	14µM	nt	?
O=C(c1ccc(S(=O)(=O)c2cccc(Cl)c2)c([N+](=O)[O-])c1)N1CCN(c2ccccn2)CC1	i	i	?	i	i	16µM
COCCn1c(=S)[nH]c2cc(C(=O)N3CCN(c4cccc(Cl)c4)CC3)ccc2c1=O	i	i	?	i	i	21µM
CCC(C)NC(=O)c1csc2c1CCCCC2 (stereo not given)	i	i	i	i	i	?
CCN1c2ccccc2NC2N=C(OC)C(c3ccccc3)C21 (stereo not given)	i	nt	20.6µM	i	i	?
O=C(NC1CCCCC1)O[C@@H]1CO[C@H]2[C@@H]1OC[C@@H]2n1nnnc1SCc1ccco1	nt	3.5µM	nt	nt	nt	nt
O=C(CSc1ccc2c(c1)OCCCO2)Nc1cccc2ccccc12	i	16µM	nt	nt	nt	nt
Cc1sc2ncnc(N3CCN(c4ccccc4)CC3)c2c1-c1ccc(F)cc1	i	i	nt	nt	nt	nt
CCc1cc2c(=O)n(Cc3ccco3)c(SCC(=O)N3CCCc4ccccc43)nc2s1	i	i	i	i	i	26µM
CCCCCN1C=CC(=C2C(=O)c3ccccc3C2=O)C=C1	i	i	i	i	i	9.2µM
O=C(CC1SC(=Nc2cccc3ccccc23)N(Cc2ccccn2)C1=O)Nc1ccccc1Br (stereo not given)	i	i	i	i	i	5.17µM
COc1ccc(OC)c(CN2CCN(Cc3ccc(OC)c(OC)c3OC)CC2)c1	i	?	nt	i	nt	nt
N#Cc1nc(-c2cccc3ccccc23)oc1NCCCn1ccnc1	i	?	nt	nt	nt	nt
Cc1ccc(NC(=O)CCNS(=O)(=O)c2ccc3c(c2)CCC(=O)N3)cc1C	i	i	i	i	i	i
Fc1cccc(F)c1-c1nc2c(s1)CCc1onc(-c3ccc(Br)cc3)c1-2	i	14.1µM	i	i	i	i
CCC(C(=O)Nc1cc(F)ccc1F)n1nc(C)c2c(C)n(-c3ccc(C)cc3)nc2c1=O (stereo not given)	i	i	?	i	i	23µM
CC(=C1SC(=S)NC1=O)c1ccccc1	i	?	i	i	i	i
CCN(CC)c1ccc(NC(=O)Cn2cc3c(n2)CCC(C)C3)c(C)c1 (stereo not given)	i	i	i	i	i	13µM
